Measurements taken from PubChem BioAssay (NCI).
The panel holds about 79,000 compounds, 15% with a hit somewhere; the sample as a whole holds those more often. No stated cut-off is given here; in the data, active means growth inhibition above about 70%; inactive means the rest. Where a SMILES comes first, the peptide text is derived from it. [ ]: non-standard residue; d: D form. The star is where a group is joined. ξ: configuration not given here. Cbz = O=C(OCc1ccccc1)*; ξK = NCCCCC(N)C(=O)O

What was measured:
[1] = NCI Yeast Anticancer Drug Screen. Data for the rad50 strain (AID 155);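 further: 0% = growth of vehicle-only cultures of the same strain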; conditions: S. cerevisiae rad50 strain growth inhibition; at 50.0 µM; hits give high values
Outline: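 Inhibition values express reduced yeast growth in compound-treated cultures relative to vehicle-treated controls.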

[2] = NCI Yeast Anticancer Drug Screen. Data for the mec2-1 strain (AID 157); conditions: S. cerevisiae mec2-1 strain, at 50.0 µM, hits give high values
Outline: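 Each compound was tested on mec2-1 yeast, a strain altered in DNA damage repair or cell cycle control. Growth inhibition is reported relative to vehicle.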

[3] = NCI Yeast Anticancer Drug Screen. Data for the sgs1 mgt1 strain (AID 161);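 further: 0% = growth of cultures given vehicle only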; conditions: S. cerevisiae sgs1 mgt1 strain, at 50.0 µM, hits give high values
Outline: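 Test agents were incubated with a DNA-repair-mutant yeast strain. Growth was then read and compared against vehicle-treated controls.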

[4] = NCI Yeast Anticancer Drug Screen. Data for the cln2 rad14 strain (AID 165);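 further: 0% = growth equal to vehicle treated cultures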; conditions: S. cerevisiae cln2 rad14 strain, at 50.0 µM, hits give high values
Outline: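 Test compounds were added to cln2 rad14 yeast cultures; inhibition of growth was then determined by comparison with vehicle treatment.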

[5] = NCI Yeast Anticancer Drug Screen. Data for the bub3 strain (AID 167); conditions: S. cerevisiae bub3 mutant strain, at 50.0 µM, hits give high values
Outline: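 Steps: expose the mutant yeast strain to compound; grow alongside vehicle-treated cultures; measure growth; express inhibition against the vehicle cultures.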

[6] = NCI Yeast Anticancer Drug Screen. Data for the mlh1 rad18 strain (AID 175); conditions: S. cerevisiae mlh1 rad18 strain growth inhibition; at 50.0 µM; hits give high values
Outline: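 Inhibition values reflect reduced growth of mutant yeast versus vehicle-treated controls following compound exposure; the mutations affect DNA damage repair.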

Measured: growth inhibition

C=CCNC(=S)NNC(=S)NCC=C
inactive: [1] 9.55% | [2] 34.1% | [3] 10.4% | [4] 3.6% | [5] -16.4% | [6] 22.2%

COc1ccc(CCCc2cc3c(cc2OC)OCO3)cc1
inactive: [1] 5.6% | [2] -4.1% | [3] 15.5% | [4] -8.65% | [5] 35.6% | [6] 12.2%

CC#CCC1CCC(OCC)=CC1=O (configuration not stated)
inactive: [1] 10.4% | [2] 9.25% | [3] 12.2% | [4] -20% | [5] 5.9% | [6] 17.1%

CCC(=O)Nc1ccc(F)cc1
inactive: [1] -4.65% | [2] 1.45% | [3] -0.45% | [4] -27.4% | [5] -10.9% | [6] 4.3%

COCC12CC(CC1=O)C1C2ON2c3ccccc3C(=O)C12c1ccccc1 (configuration not stated)
inactive: [1] 50.9% | [2] -8.25% | [3] 36.8% | [4] 37.8% | [5] 26.9% | [6] 18.6%

CCN(CC)c1ccc(NC(C)=O)c(C)c1
inactive: [1] -16.2% | [2] 21.1% | [3] 9.65% | [4] -15.8% | [5] 18.1% | [6] 3.3%

CC(C)OC(=O)Nc1cccc(C(=O)O)c1
inactive: [1] -6.55% | [2] -6.55% | [3] -2.8% | [4] -14.5% | [5] -16.4% | [6] -0.85%

O=C(Oc1ccc(C(=O)c2ccccc2)cc1)C(Cl)=C(Cl)Cl
inactive: [1] -6.95% | [2] -1.75% | [3] 7.7% | [4] -55.8% | [5] 7.35% | [6] -4%

C=CCOC(=O)C1CC(C)=CC(C)C1C (configuration not stated)
inactive: [1] 23.5% | [2] 3.6% | [3] -13.7% | [4] -46.4% | [5] -12.1% | [6] 5.2%

CC(=O)Nc1ncc(CCC2OCCO2)c(=O)[nH]1
inactive: [1] -0.55% | [2] -25.1% | [3] 19.6% | [4] -0.25% | [5] 7.65% | [6] 6.85%

COc1ccc(Cl)cc1NC(C)=O
inactive: [1] 5.1% | [2] 8.1% | [3] 5.2% | [4] 7.25% | [5] 3.7% | [6] -7.65%

Cc1ccc(N=NN(C)C)cc1NC(=O)NCC(=O)OC(C)(C)C
inactive: [1] 4.7% | [2] 8.7% | [3] 4.95% | [4] -31.6% | [5] 7.25% | [6] 7.8%

O=C(Oc1ccccc1)N1CCCSC1=S
inactive: [1] 19.4% | [2] -14.3% | [3] 5.35% | [4] 31.4% | [5] 16.2% | [6] 51.2%

Cc1ccc(Cl)cc1NS(=O)(=O)c1ccccc1
inactive: [1] -4.35% | [2] -31.1% | [3] -2.8% | [4] -14.3% | [5] -22.8% | [6] 5.55%

Oc1cc(OCCCc2ccc(F)cc2)cc2ccc3ccccc3c12
inactive: [1] 50.5% | [2] 43.5% | [3] 20.8% | [4] -32.5% | [5] 54% | [6] 43.1%

OCC(O)c1ccccn1 (configuration not stated)
inactive: [1] 5.5% | [2] -18.8% | [3] 6.65% | [4] -1.45% | [5] 2.55% | [6] 6.2%

CC[N+](C)(CC)Cc1ccc([NH-])c([NH-])c1.[Cl][Pt+2][Cl]
inactive: [1] 35.1% | [2] 27.4% | [3] 36% | [4] 37.2% | [5] -13.7% | [6] 28.4%

COc1ccccc1NC(=O)CC(=O)N1N=C(N2c3ccccc3Sc3ccccc32)CC1c1ccccc1 (configuration not stated)
inactive: [1] 2.55% | [2] 3.2% | [3] -2.15% | [4] 22.7% | [5] 12.4% | [6] -66.5%

CN1c2ccccc2C2CC(CC#N)CC(=O)C21 (configuration not stated)
inactive: [1] 18.9% | [2] 13.7% | [3] -8.1% | [4] -12.2% | [5] -20.2% | [6] 20.2%

CCOC(=O)C(C#N)C1=CC(=O)C(=O)c2ccc(O)cc21 (configuration not stated)
inactive: [1] -4.8% | [2] -7.65% | [3] -1.15% | [4] 27% | [5] 16.6% | [6] 0.45%

CCO/C=C1/N=C(Cc2ccccc2)OC1=O
inactive: [1] 18.4% | [2] -2.05% | [3] 7.65% | [4] 23.4% | [5] 3.65% | [6] 13%

CCCCOC(=O)C1C=C(N)CCC1 (configuration not stated)
inactive: [1] 12.8% | [2] 6.8% | [3] -3.35% | [4] -32.6% | [5] -9.05% | [6] -16.4%

Nc1cccnc1NCC(O)c1ccccc1 (configuration not stated)
inactive: [1] 1.9% | [2] -13.7% | [3] -9.45% | [4] -12.6% | [5] -11.6% | [6] 10.6%

O=c1[nH]nc(-c2ccccc2)n1/N=C\c1ccccc1
inactive: [1] -33.1% | [2] -10.3% | [3] -15.6% | [4] -26.1% | [5] 6.15% | [6] -26%

COc1ccc(/C=C2\CCCC3=C2NC(=S)NC3c2ccc(OC)cc2)cc1 (configuration not stated)
inactive: [1] 24.8% | [2] 21.4% | [3] -6.35% | [4] 5.9% | [5] -1.95% | [6] -37.4%

CCC(=O)C12OC3OC(C)(C)OC3C1OC(C)(C)O2 (configuration not stated)
inactive: [1] 0.25% | [2] 0.75% | [3] -15.2% | [4] 25.1% | [5] -1.9% | [6] 4.7%

C=CCOCn1ccc(N)nc1=O
inactive: [1] -3.3% | [2] -0.55% | [3] 1.8% | [4] 7% | [5] -6.05% | [6] -2.95%

Oc1cccc2nc3ccccc3cc12
inactive: [1] 4.3% | [2] 1.15% | [3] 16.2% | [4] -10% | [5] 3% | [6] 9.6%

COc1ccc(/C=N\O[Si](C)(C)C(C)(C)C)cc1O[Si](C)(C)C(C)(C)C
inactive: [1] 31.9% | [2] 17.2% | [3] 21.9% | [4] 5.05% | [5] -3.25% | [6] 15.8%

SCc1ccc(CS)s1
inactive: [1] 4.65% | [2] -1.75% | [3] -1.65% | [4] 17.8% | [5] 23.2% | [6] -4.3%

O=S(=O)(CCl)Nc1ccncc1
inactive: [1] -16.6% | [2] -9.6% | [3] -25.6% | [4] -77.2% | [5] 3.1% | [6] -16.8%

O=C(Cl)C(c1ccccc1)N1C(=O)c2ccccc2C1=O (configuration not stated)
inactive: [1] 7.15% | [2] 2.15% | [3] 0% | [4] -38.5% | [5] -4% | [6] 0.95%

CC(C)CC(O)(CC(C)C)C(CCC(=O)Nc1ccccc1)C(=O)Nc1ccccc1 (configuration not stated)
inactive: [1] 26.1% | [2] 11.9% | [3] 1.9% | [4] -52.1% | [5] -8.5% | [6] 7.6%

COc1ccc(N=Cc2ccc(OC(=O)c3ccccc3)c(OC)c2)cc1
inactive: [1] 2.15% | [2] 0.5% | [3] 0.55% | [4] -0.8% | [5] 13.3% | [6] -23.5%

COc1ccc(Nc2nc3ccccc3nc2-c2cccs2)cc1
inactive: [1] 5.2% | [2] -3.8% | [3] 23.5% | [4] -1.45% | [5] 14.3% | [6] 17.3%

NCCCCC(NC(=O)OCc1ccccc1)C(=O)NCC(N)=O (configuration not stated) (Cbz-[ξK]-Gly-NH2)
inactive: [1] 10.1% | [2] 8.5% | [3] 5% | [4] 4.05% | [5] 16.1% | [6] -30.2%

O=c1ccc2ccc(OP(=O)(O)O)cc2o1
inactive: [1] -12.4% | [2] -15.1% | [3] 11.4% | [4] 14.1% | [5] -34.7% | [6] 19.6%

COC(=O)c1ccc(C2CCC(OC(c3ccccc3)c3ccccc3)CC2)cc1 (configuration not stated)
inactive: [1] 39.6% | [2] -12.7% | [3] 26% | [4] -23.6% | [5] 0.85% | [6] -3.85%

CC(C)(C)c1ccc2c(c1)C(C)(C)CCC2(C)C
inactive: [1] 12.8% | [2] 0.8% | [3] 3.05% | [4] -52.6% | [5] 8.3% | [6] 19.2%

COc1ccc([N+](=O)[O-])cc1N=NN(C)C
inactive: [1] -1.9% | [2] -11.7% | [3] -10.8% | [4] -6.3% | [5] -5.8% | [6] -8.45%

O=C1CC(NC(=O)C(F)(F)F)c2c(Br)sc(N3CCNCC3)c21 (configuration not stated)
inactive: [1] 6.05% | [2] 12.1% | [3] -25.2% | [4] -2.2% | [5] -2.65% | [6] -30.4%

CCCCCCC1(C)OCC(c2ccccc2)O1 (configuration not stated)
inactive: [1] -0.1% | [2] -33.5% | [3] 5.95% | [4] -11.7% | [5] 2.2% | [6] 9.65%
